# Bioassay records deposited in PubChem by Broad Institute.
# Not all results are given here.
# aSyn 5UTR act = Activators via SNCA 5'UTR binding, MLPCN; alpha-synuclein 5'UTR reporter, activators screen; activity score, % (tested at 7.5 µM), hits read low; actives 7.1% (n = 300,000); AID 1814; in the data active means activity score below about -60%
# Starred values were filed as active, the others as inactive.
SMILES,aSyn 5UTR act
CCCCC(=NCCc1c(C)[nH]c2ccc(OC)cc12)C1=C(O)CC(c2ccccc2)CC1=O (stereo unspecified),119
Brc1ccc(-c2csc(-c3ccncc3)n2)cc1,-195*
COC(=O)c1cnn(-c2cc(Oc3ccccc3)ncn2)c1N,-127*
S=C(N/N=C/c1ccco1)NC1CC2CCC1C2 (stereo unspecified),-90*
CC(C)(C)c1ccc(C(=O)Nc2cccc(-n3cnnn3)c2)cc1,-85*
COc1ccccc1C(=O)Nc1nc2ccc(S(C)(=O)=O)cc2s1,-118*
COc1cccc(-c2cc(C(=O)NCc3cccs3)no2)c1,-156*
c1ccc(-c2nnc(CN3CCCCC3)o2)cc1,-74*
CC1Oc2cc3oc4c(O)c5c(cc4c(=O)c3c(O)c2C1(C)C)C=CC(C)(C)O5 (stereo unspecified),-265*
CNc1ncc(C(=O)c2ccccc2)s1,-66*
Clc1ccc(-c2cn3nc4c(nc3n2)CCCC4)cc1,88
Cc1cccnc1NC(=S)Nc1ncccc1C,-119*
CC(=O)c1ccc(OCc2cc(C(=O)NCCn3nc(C)cc3C)no2)cc1,-68*
C=CCSc1n[nH]c(-c2ccccc2)n1,-100*
COc1ccc(C(=O)Nn2c(SCc3cccc([N+](=O)[O-])c3)nc3ccccc3c2=O)cc1,66
Cc1csc(NC(=O)c2ccco2)n1,-72*
CCCC(=O)NC(c1cccs1)c1cc(Cl)c2cccnc2c1O (stereo unspecified),99
CCCc1n[nH]c2c1/C(=N/O)CC(c1ccccc1)C2 (stereo unspecified),69
COc1ccc(C(=O)Nc2ccc(Oc3nc(C)nc4sc(-c5ccccc5)cc34)cc2)cc1OC,-120*
Cc1ccc(C2(C)NC(=O)N(CC(=O)Nc3ccc(-c4nc5ccc(C)cc5s4)cc3)C2=O)cc1 (stereo unspecified),-160*
O=C(c1ccco1)N1CCN(c2ncnc3c2oc2ccccc23)CC1,-113*
O=S(=O)(Nc1ccc(-c2cn3ccsc3n2)cc1)c1ccc2c(c1)OCCO2,-67*
CCCCN1CN=C(Nc2nc3ccccc3o2)NC1,-136*
Fc1ccc(CO/N=C2\CCCc3nonc32)cc1,-91*
CCCC(=O)Nc1ccc(NC(=O)c2ccccc2Cl)nc1,-76*
SMILES,aSyn 5UTR act
CCCc1nnc(NC(=S)Nc2ccccc2)s1,-127*
N=c1oc2c3c4c(cc2cc1C(=O)Nc1ccccc1)CCCN4CCC3,-276*
CSc1ccccc1-c1nnc(-c2ccc(Cl)c(Cl)c2)o1,-98*
Cc1ccccc1-c1nnc(-c2ccc(Br)cc2)o1,-175*
O=C(CCN1C(=O)/C(=C/c2ccccc2Cl)SC1=S)N1CCCC1,-115*
O=C(Nc1ccc(N2CCOCC2)cc1)c1cnsn1,106
COc1ccc(NC(=O)Nc2ccccn2)cc1OC,-79*
CCOCC(=O)Nc1ccc(Br)c(C)c1,-120*
COc1ccc(-c2cc(C(=O)NC3CCCC3)no2)cc1,-121*
O=C1C(Cl)=C(Nc2ccccc2)C(=O)c2ccccc21,-190*
CCc1ccccc1NC(=O)CN(C)C(=O)Cn1ncc(Cl)c(Cl)c1=O,-63*
O=C(Nc1ccccc1)N(CCCN1CCOCC1)Cc1ccccc1F,-84*
Cc1ccc(-c2nc(NCc3ccco3)n(S(C)(=O)=O)n2)cc1,-72*
COc1ccc2oc(=O)c(C(=O)N3CCN(c4ccccc4C)CC3)cc2c1,-157*
O=c1c2cc(Br)ccc2[nH]c(=S)n1Cc1ccccn1,-70*
CCc1nc2ccc(C(=O)NCCc3ccco3)cc2nc1CC,-63*
Cc1ccc(-c2nc(-c3ccccc3)no2)cc1,57
COc1ccc(C(=O)/C=C/Nc2cc(C)on2)cc1,-94*
COc1ccc2ccccc2c1/C=N/Nc1cccc(C(=O)O)c1,-108*
CSc1nc2ncc(-c3ccsc3)c(N)n2n1,-62*
Cn1c(=O)c2c(nc(SCCN3CCOCC3)n2Cc2ccc(F)cc2)n(C)c1=O,-130*
Cc1cc[n+](C2=C([O-])c3ccccc3C(=O)/C2=N\S(=O)(=O)c2cccs2)cc1C,74
Brc1ccccc1/C=N/Nc1ccc2ccccc2n1,-256*
O=C(Nc1ccc2nc(-c3ccco3)[nH]c2c1)c1cccs1,-190*
CN(/N=C/c1ccc(N(C)C)cc1)C1=NS(=O)(=O)c2ccccc21,-97*
SMILES,aSyn 5UTR act
CC(=O)N(C)c1ccc(NC(=S)Nc2cccc3ccccc23)cc1,-168*
Cc1cccc(CSc2nnc(-c3ccco3)n2C)c1,-70*
CCOc1ccc2nc(NC(=O)c3ccc(OCC4CCCO4)cc3)sc2c1 (stereo unspecified),-99*
Cc1cnnc2ccc3c(no[n+]3[O-])c12,-93*
Nc1c(C(=O)c2ccc(Cl)cc2)sc2nc3c(cc12)CCC3,-108*
CC(C)C(NC(=O)OCc1ccccc1)C(=O)OCC(=O)N1CCCCC1 (stereo unspecified),-132*
CCCn1nnc(NC(=O)c2cccc(Cl)c2)n1,-64*
Cc1ccc(NC(=O)Nc2cnccn2)cc1C,-68*
O=C(Nc1ccccc1)c1ccc(-c2ccc(F)cc2)s1,-206*
N#CC(c1ccc(Cl)cc1)c1ccc2c(C(F)(F)F)cc(C(F)(F)F)nc2n1 (stereo unspecified),112
Nc1[nH]nc2c1NN(c1ccc(Cl)cc1Cl)N2,-140*
O=C1N=C(N2CCCCC2)S/C1=C\c1ccccc1F,-143*
Cc1ccc(OCc2cn3cccnc3n2)cc1,-62*
CCN(CC)c1ccc(/C=N/NC(=O)c2nnn(-c3nonc3N)c2C(C)C)c(O)c1,92
O=C(Nc1ccon1)c1ccc(N2CCCCC2)c([N+](=O)[O-])c1,-143*
O=C(/C=C/c1cccs1)Nc1nncs1,-162*
CC(C)(C)c1ccc(C(=O)NC(=S)Nn2cnnc2)cc1,-76*
CCn1ccc(C(=O)Nc2ccccc2Cl)n1,-96*
COc1cc2c(c(OC)c1OC)-c1ccc(N(C)CC(OC)OC)c(=O)cc1[C@@H](NC(C)=O)CC2,84
CN(/N=C/c1cc([N+](=O)[O-])ccc1O)c1ccccc1,-159*
O=C(Nc1ccc2c(c1)C(=O)OC2)c1ccc(Cl)cc1Cl,-75*
Cc1cc(C(=O)CSc2cccc[n+]2[O-])c(C)n1-c1ccccc1,57
Cc1ccc(CSc2nnc(-c3ccccn3)n2C)cc1,-93*
O=C(NCCCc1ccccc1)c1ccc([N+](=O)[O-])cc1Cl,-83*
CCCCCCOC(=O)c1ccc(OC(=O)c2cccnc2)cc1,-101*
SMILES,aSyn 5UTR act
COc1ccc(-c2nsc3c(N4CCCCC4C)ncnc23)cc1 (stereo unspecified),90
COc1ccc(NC(=O)NC2CCCCCCC2)cc1,-139*
O=Cc1c(-c2ccccc2)cc2oc3ccccc3cc1-2,-119*
CCCc1cc2c(=O)c(-c3ccc4c(c3)OCCO4)coc2cc1OC(=O)c1ccco1,-287*
CCOc1ccc(C(=O)Nc2cccc(-c3ccc(N4CCOCC4)nn3)c2)cc1OCC,-69*
Cc1ccccc1OCC(=O)Nc1ccc2c(c1)OCO2,-140*
COC(=O)c1sccc1NC(=O)c1ccc(Br)s1,-67*
COc1ccc(CNC(=O)Nc2ccccc2)cc1,-114*
O=C1/C(=N\S(=O)(=O)c2cccs2)C([n+]2ccc(CCCc3ccccc3)cc2)=C([O-])c2ccccc21,91
CC(C)(C)c1ccc(SCCc2cccnc2)cc1,-123*
CCc1cc2c(=O)n(-c3ccc(Br)cc3)cnc2s1,-160*
Cc1cc(C(=O)Nc2cc(C(C)(C)C)on2)c(C)o1,-147*
N#Cc1c(/N=C/c2cc3ccccc3s2)sc2c1CCC2,-150*
